Source: PubChem BioAssay
Hits are enriched below; roughly 0.45% of the tested compounds scored in any of these assays.
EPAC1 agonist = qHTS for Agonist of cAMP-regulated guanine nucleotide exchange factor 3 (EPAC1): primary screen; EPAC1 agonist qHTS, biochemical assay; response scale: 100% = response to 6.5 mM cAMP; Rap guanine nucleotide exchange factor 3 (Homo sapiens), O95398; Potency, µM (titrated, usually from 154 µM), for inactives: at the top dose activation, actives largely listed as activators; 360,000 tested, 0.073% active; note: nearly all actives have a fitted effect of over 60% in size
Target sequence (O95398 whole entry, looked up): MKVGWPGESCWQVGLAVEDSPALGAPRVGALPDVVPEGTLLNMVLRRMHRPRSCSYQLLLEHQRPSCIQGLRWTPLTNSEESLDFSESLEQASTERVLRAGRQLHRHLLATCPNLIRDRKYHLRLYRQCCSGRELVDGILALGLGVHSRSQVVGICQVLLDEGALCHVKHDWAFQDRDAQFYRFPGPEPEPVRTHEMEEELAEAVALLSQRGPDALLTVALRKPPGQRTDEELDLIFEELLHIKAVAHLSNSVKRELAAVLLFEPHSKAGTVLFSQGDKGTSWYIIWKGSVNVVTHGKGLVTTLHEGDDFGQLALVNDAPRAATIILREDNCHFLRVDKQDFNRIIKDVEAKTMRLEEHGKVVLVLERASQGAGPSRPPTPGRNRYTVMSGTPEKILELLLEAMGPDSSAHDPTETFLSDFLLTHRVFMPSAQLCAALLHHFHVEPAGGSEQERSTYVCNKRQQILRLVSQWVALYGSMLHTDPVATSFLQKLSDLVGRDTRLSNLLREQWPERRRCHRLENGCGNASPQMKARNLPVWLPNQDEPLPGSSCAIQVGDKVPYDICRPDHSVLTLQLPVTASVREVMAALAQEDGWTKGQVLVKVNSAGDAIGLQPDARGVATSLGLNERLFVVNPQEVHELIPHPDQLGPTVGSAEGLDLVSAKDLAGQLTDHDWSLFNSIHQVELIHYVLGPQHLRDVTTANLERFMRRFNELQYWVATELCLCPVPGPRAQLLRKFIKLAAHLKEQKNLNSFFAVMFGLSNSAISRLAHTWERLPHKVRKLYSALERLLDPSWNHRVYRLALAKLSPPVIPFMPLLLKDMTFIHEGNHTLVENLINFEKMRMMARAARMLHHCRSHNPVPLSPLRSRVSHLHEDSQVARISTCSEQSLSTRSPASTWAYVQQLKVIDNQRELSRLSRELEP
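Nucleotide exchange by EPAC1 (100 nM) on Rap1B–BODIPY-GDP (250 nM) in the presence of 50 uM GDP is tracked fluorescently at 480/540 nm over 30 min. Signals are normalized to a 6.5 mM cAMP control.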
EPAC2 antag = qHTS for Antagonist of cAMP-regulated guanine nucleotide exchange factor 2 (EPAC2): primary screen; AID 720708, 2013; EPAC2 GEF exchange of Rap1B-BODIPY-GDP, fluorescence; 360,000 tested, 0.18% active; Rap guanine nucleotide exchange factor 4 (Homo sapiens), Q8WZA2; Potency, µM (series often up to 114 µM), without a hit: top-dose activity, negative = inhibition, actives largely listed as inhibitors; note: % is set by controls: 0 for no effect and ±100 for the full control effect; nearly all actives have a fitted effect of over 45% in size
EPAC1 antagonist = qHTS for Antagonist of cAMP-regulated guanine nucleotide exchange factor 3 (EPAC1): primary screen | Rap guanine nucleotide exchange factor 3 (Homo sapiens), O95398 | EPAC1 GEF assay, Rap1b-BODIPY-GDP exchange fluorescence | Potency, µM (top dose mostly 115 µM), for inactives: at the top dose activity change, negative = inhibition, actives largely listed as inhibitors | 360,000 tested, 0.14% active | AID 720709, 2013;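 note: plate controls were vehicle for no effect and positive control for full effect; nearly all actives have a fitted effect of over 50% in size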
EPAC2 ag = qHTS for Agonist of cAMP-regulated guanine nucleotide exchange factor 4 (EPAC2): primary screen. EPAC2 activation, biochemical qHTS; response scale: 100% = 6.5 mM cAMP response. 360,000 tested, 0.079% active. Potency, µM (titrated, usually from 154 µM), for inactives: top-dose activation, hits mostly activators. AID 720711, 2013. Rap guanine nucleotide exchange factor 4 (Homo sapiens), Q8WZA2; note: nearly all actives have a fitted effect of over 50% in size
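Compounds were titrated in qHTS against a Rap1B-BODIPY-GDP (250 nM) complex with EPAC2 (100 nM) and GDP (50 uM). BODIPY-GDP release tracked at 480/540 nm over 30 min at room temperature, normalized to 6.5 mM cAMP.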
USP1 inh = Inhibitors of USP1/UAF1: Primary Screen; recombinant USP1/UAF1, Ub-Rhodamine cleavage fluorescence; 390,000 tested, 0.23% active; Potency, µM (titrated, usually from 57.1 µM), for inactives: at the top dose activity change, negative = inhibition, usual class: inhibitors; note: % is set by controls: 0 for no effect and ±100 for the full control effect; nearly all actives have a fitted effect of over 60% in size
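USP1/UAF1 complex at 1 nM was preincubated with compound for 15 min at room temperature, then Ub-Rho substrate (150nM final) was added. Fluorescence (480/540 nm) was read kinetically, 6 reads every 60 seconds.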
* hit, by the source's call; i = inactive; ? = inconclusive; . = not tested or not shown; ! = repeats disagree. Calls come from the whole dose curve; as a rule, active = well fitted curve in the direction sought with a large enough effect; inconclusive = small, poorly fitted or top-dose-only effect, or another doubt; inactive = no such curve, though single readings can be large; an effect the other way counts as inactive or inconclusive. Potency is the fitted concentration of half-maximal effect.

SMILES | EPAC1 agonist | EPAC2 antag | EPAC1 antagonist | EPAC2 ag | USP1 inh
Cc1ccc(S(=O)(=O)N(CC(O)Cn2c3ccccc3c3ccccc32)c2cccc(C(=O)NCCO)c2)cc1 (configuration not stated) | . | . | . | . | -24.6%
Cc1nc(N2CCc3ccccc3C2)[nH]c(=O)c1Cc1ccccc1 | 3.4% | 6.7% | 12.0% | 0.6% | -18.3%
O=C(NCCn1cc(SCc2ccc(F)cc2)c2ccccc21)c1cccs1 | . | . | . | . | -15.5%
O=C1C(=Cc2cn(-c3ccccc3)nc2-c2ccc(OCc3ccccc3)cc2)SC(=S)N1CCS(=O)(=O)O | -1.4% | ? | ? | -6.3% | .
Cc1cc(C)n(CCOc2ccc(Br)cc2)n1 | 8.8% | 35.5µM* | 11.7% | 3.6% | -23.1%
CCN(CC)c1ccc2c(-c3ccc(S(=O)(=O)O)cc3S(=O)(=O)[O-])c3ccc(=[N+](CC)CC)cc-3oc2c1 | 63.1µM* | ? | 32.3% | ? | 31.6µM*
Cc1[nH][nH]c(=O)c1C(c1c(C)[nH][nH]c1=O)c1cn(Cc2ccccc2Cl)c2ccccc12 | 10.6% | -4.3% | ? | -5.6% | 28.2µM*
CCOc1ccc(NC2=CC(=O)CCC2)cc1 | -4.2% | -12.6% | -9.9% | 4.4% | -5.5%
COc1cc(-c2ccc(Nc3ccccc3C(=O)O)c(OC)c2)ccc1Nc1ccccc1C(=O)O | -8.7% | -7.9% | 79.4µM* | -3.9% | ?
COc1ccc(-c2nc3n(c(=O)c2C#N)CCS3)cc1 | 2.9% | -3.6% | ? | 12.6% | -22.8%
CCOC(=O)c1ccc(OC(=O)c2cn(-c3ccc(C)cc3)c(=O)c3ccccc23)cc1 | . | . | . | . | 5.7%
Oc1[nH]c2ccccc2c1N=Nc1ccccc1 | -136.3% | 59.8% | 5.8% | -84.3% | 28.2µM*
Cc1ccc(-c2nn(-c3ccccc3)cc2C=C2SC(=S)N(CCS(=O)(=O)O)C2=O)cc1 | -12.0% | 44.7µM* | 7.94µM* | 1.2% | .
COc1ccc(/C=N/NC(=O)c2[nH]c3ccc(Br)cc3c2-c2ccccc2)c(C(=O)O)c1OC | -24.5% | -14.1% | 79.4µM* | -7.5% | -21.0%
Cc1ccccc1C(=O)N/N=C/c1ccc([N+](=O)[O-])s1 | 0.6% | 16.3% | 8.9% | -2.1% | -29.3%
COc1ccc(/C=C2\SC(=O)N(CCC(=O)Nc3ccc(S(=O)(=O)Nc4nccs4)cc3)C2=O)cc1 | 0.1% | 14.9% | -23.7% | -4.2% | -15.2%
Cc1c(Cl)cccc1N=Cc1ccc([N+](=O)[O-])s1 | 2.6% | 13.8% | ? | 10.3% | 31.6µM*
COc1ccccc1Nc1cc2cc(Br)ccc2c(=O)[nH]1 | -0.8% | -2.9% | ? | 13.3% | 4.47µM*
C=CCN1C(=O)S/C(=C\c2ccc(N3CCOCC3)cc2C)C1=O | -61.6% | 23.9% | 22.2% | -37.8% | -17.0%
O=C1C=C(Nc2cccnc2)c2ccccc2C1=O | 11.1% | ? | ? | 9.2% | 14.1µM*
CC(NC(=O)c1cc(S(=O)(=O)N2CCOCC2)ccc1N1CCCC1)c1ccc(Cl)c(Cl)c1 (configuration not stated) | 56.2µM* | 14.5% | 7.4% | 6.4% | -22.9%
CN=Cc1nc(-c2ccccc2)oc1O | 16.4% | 2.9% | -0.5% | 5.4% | -4.1%
CCOC(=O)N1CCN(C(=O)c2ccc3c(c2)N(Cc2ccccc2F)C(=O)c2ccccc2S3(=O)=O)CC1 | . | . | . | . | -20.4%
CSC1=NSC2=NC(=O)/C(=C\c3coc4ccccc4c3=O)C(=N)N12 | 63.1µM* | 84.5% | 52.7% | ? | 22.4µM*
Cc1ccc(N2C(=O)C3C(C2=O)C(C(=O)c2ccc(Cl)cc2)N2CCCC32)cc1 (configuration not stated) | -2.2% | 7.6% | -0.9% | 0.0% | -9.0%
SMILES | EPAC1 agonist | EPAC2 antag | EPAC1 antagonist | EPAC2 ag | USP1 inh
Cc1ccc(NC(=O)COc2cccc(/C=C3\SC(=S)N(CCC(=O)O)C3=O)c2)cc1Cl | ? | 33.6% | 50.1µM* | -8.1% | ?
Cc1ccc(C(=O)N2CCc3cc(CNC(=O)c4ccccc4F)ccc32)cc1 | . | . | . | . | -13.5%
COC(=O)CN1C(=S)N(c2ccc(OC)cc2)C(=O)/C1=C/c1ccc(N2CCOCC2)cc1 | ? | 57.7% | 30.7% | ? | 28.2µM*
O=C(CCN1C(=O)/C(=C/c2cccs2)SC1=S)Nc1ccc(C(=O)O)c(O)c1 | 3.5% | -9.8% | 79.4µM* | 4.9% | ?
CC1C(=O)N2CCCc3cc(S(=O)(=O)Nc4ccc(Br)cc4F)cc1c32 (configuration not stated) | . | . | . | . | -4.5%
Nc1ccc2c3c(cccc13)C(=O)N(c1ccccc1)C2=O | 100µM* | 420.7% | 454.2% | 100µM* | ?
COc1ccccc1NS(=O)(=O)c1cc([N+](=O)[O-])ccc1N/N=C/c1c(C)[nH]c2ccccc12 | -0.6% | -0.4% | -2.1% | -6.4% | 28.2µM*
CC1CCCCC1NC(=O)COC(=O)c1c2c(nc3ccccc13)/C(=C/c1ccco1)CC2 (configuration not stated) | -36.3% | 15.8% | 44.7µM* | -3.2% | -22.3%
COCCN1C(=O)/C(=C/c2ccc(N3CCCC3)cc2)SC1=S | ? | 2.1% | -19.8% | 20µM* | 5.01µM*
COc1ccc(/C=N/NC(=O)c2[nH]c3ccc(Br)cc3c2-c2ccccc2)cc1 | 6.3% | 2.7% | -8.2% | 4.4% | -12.4%
CC(C)NC(=O)c1ccc2c(c1)nc1n2CCCCC1 | . | . | . | . | 8.3%
O=C(CN1CCCCCC1)Nc1ccccc1Oc1ccccc1 | 5.8% | 39.8µM* | -11.5% | 15.8% | -2.0%
Cc1cc(O)c(C(C)C)cc1N=Cc1ccc(N(C)C)cc1 | 1.1% | 5.9% | 11.0% | -2.6% | 31.6µM*
CC(=O)Oc1ccc(N2C(=O)C3C(C2=O)C(C(=O)c2ccc(Cl)cc2)N2CCCC32)cc1 (configuration not stated) | 6.9% | 5.2% | -5.6% | 27.5% | 22.4µM*
Cc1cc(C)c(NC(=O)Cn2c(=O)n(CC(=O)NCc3ccccc3Cl)c(=O)c3sccc32)c(C)c1 | . | . | . | . | 8.7%
O=C(O)c1ccc2c3c(cccc13)C(=O)N(c1ccccc1)C2=O | 11.9% | 6.0% | -2.4% | 6.5% | -20.2%
CCSc1nc(C)cc(C)c1S(=O)(=O)c1ccccc1C | 7.1% | ? | -6.0% | 14.8% | -13.7%
CN(C)c1ccc(/C=C/C(=O)c2cccc(Br)c2)cc1 | 100µM* | 56.2% | 68.0% | 100µM* | i
O=C(N/N=C/c1ccccc1Cl)c1[nH]c2ccc(Br)cc2c1-c1ccccc1 | 112µM* | -33.7% | 254.4% | -138.5% | ?
Clc1ccc(C2Nc3cccc4cccc(c34)N2)c(Cl)c1 | 11.0% | 10µM* | -5.6% | 6.3% | -25.5%
Cc1ccnc(NS(=O)(=O)c2ccc(NC(=O)Cc3c(F)cccc3Cl)cc2)n1 | -3.4% | ? | -0.1% | 7.1% | -24.7%
